15-hLO-2 inh: blocks human 15-lipoxygenase 2 activity; O15296; purified 15hLO-2, xylenol orange hydroperoxide absorbance; Potency, µM (top dose mostly 57.1 µM), inactives show top-dose activity change, negative = inhibition, hits mostly inhibitors; 110,000 compounds, 0.56% hits; AID 881; also: potency is read from the fitted curve at half-maximal effect; nearly all actives have a fitted effect of over 60% in size
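Read-out: hydroperoxide product oxidises ferrous iron, measured as xylenol orange complex via the 573-to-405 nm absorbance ratio after 30 min. Reaction: 50 nM enzyme, 15 min compound preincubation, 45 uM arachidonic acid, 90 min RT, Hepes pH 7.5 with Triton X-100.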
HPGD inh: inhibitors of human 15-hydroxyprostaglandin dehydrogenase (HPGD); P15428; purified HPGD, NADH fluorescence kinetic, PGE2 substrate; Potency, µM, for the others: top-dose activity change, negative = inhibition, usual class: inhibitors; 150,000 compounds, 4.3% hits; AID 894; active = well fitted inhibition curve with a large enough effect, not every such curve was filed as active; inconclusive = small, poorly fitted or top-dose-only effect, or another doubt; inactive = no such curve, though single readings can be large or run the other way; also: potency is read from the fitted curve at half-maximal effect
Target sequence (P15428 whole entry, looked up): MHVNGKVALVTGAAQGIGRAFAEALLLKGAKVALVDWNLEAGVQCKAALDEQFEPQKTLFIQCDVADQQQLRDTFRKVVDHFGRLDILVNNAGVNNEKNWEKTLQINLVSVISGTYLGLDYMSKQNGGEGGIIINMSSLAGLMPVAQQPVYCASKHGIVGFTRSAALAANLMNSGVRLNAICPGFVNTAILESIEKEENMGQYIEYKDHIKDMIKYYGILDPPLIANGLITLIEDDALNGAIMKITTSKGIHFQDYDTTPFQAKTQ
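20 nM HPGD preincubated 15 min at room temperature with compound in 50 mM Tris-HCl pH 8, 0.01% Tween 20. Started with 1 mM NAD+ and 30 uM prostaglandin E2; NADH fluorescence (360/450 nm) read 5 times over 30-s intervals, last minus first.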
PNC assembly inh: inhibitors of perinucleolar compartment assembly. PC3M PTB-GFP, PNC prevalence imaging, 16 h; active compounds read low. activity change (PNC), negative = inhibition, % at 10 µM. 140,000 compounds, 3.1% hits. AID 2417;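 active = readout at or below -70, meaning at least 70% loss of cells showing the perinucleolar compartment, a nuclear body marking cancer cells; inconclusive = readout between -30 and a set limit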;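 also: plate controls were DMSO wells for no effect and camptothecin positive control wells for full effect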
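PC3M cells stably expressing PTB-GFP, 750–1000 cells/well, treated 16 h at 37 °C with compound (23 nl of library stock), in duplicate. After paraformaldehyde fixation and Hoechst stain, imaged at 20x; PNC prevalence scored by image analysis.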
IMPase inh: IMPase inhibition in cells | inhibition (IP1 accumulation), % at 46.1 µM | 120,000 tested, under 10 active | AID 901 | P97697 | CHO-M1 cells, IP1 accumulation, HTRF TR-FRET ratio; active = well fitted curve in the direction sought with a large enough effect in the signal ratio, not every such curve was filed as active; inconclusive = small, poorly fitted or top-dose-only effect, or a change in a side signal; inactive = no such curve, though single readings can be large or run the other way; the % refers to the signal ratio;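 also: cells stimulated with carbachol in lithium chloride buffer; plate controls were DMSO basal wells for no effect and reference inhibitor wells for full effect; higher means more IMPase inhibition seen as more IP1 and lower FRET ratio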
Target sequence (P97697 whole entry, looked up): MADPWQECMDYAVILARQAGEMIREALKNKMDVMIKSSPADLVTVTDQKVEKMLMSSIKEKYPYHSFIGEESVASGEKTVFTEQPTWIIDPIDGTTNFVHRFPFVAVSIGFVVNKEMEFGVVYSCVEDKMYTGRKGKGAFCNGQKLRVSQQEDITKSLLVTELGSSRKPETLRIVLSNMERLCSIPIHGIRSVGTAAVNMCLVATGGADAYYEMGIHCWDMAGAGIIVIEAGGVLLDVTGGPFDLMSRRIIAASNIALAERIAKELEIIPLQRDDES
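CHO-M1 cells (CHO stably expressing M1 receptor), compound up to 46 uM final, stimulated with carbachol (50 uM as added) in buffer with 50mM LiCl, pH 7.4, 30 min at 37C. Cytosolic IP1 read by TR-FRET; AC50 from Hill fits.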
IMPase Li inh: membrane-permeable IMPase blocker, potentiated with lithium. Potency, µM (highest dose often 59.4 µM), for inactives: top-dose activity, negative = IMPase inhibition, actives largely listed as inhibitors. CHO-M1 cells, IP1 TR-FRET (IP-One), carbachol + lithium. 210,000 compounds, 0.35% hits;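 also: IP1 builds up when IMPase is blocked and the TR-FRET signal falls; potency is read from the fitted curve at half-maximal effect; plate controls were basal vehicle for no effect and high inhibitor control for full effect; nearly all actives have a fitted effect of over 50% in size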
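CHO cells stably expressing M1 receptor (2000/well) were cultured 16–30 h, then exposed to compounds with a small lithium addition for 30 min at 37C. IP1 was measured by TR-FRET competition; AC50 from Hill fits.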
12-hLO inh: 12-hLO (ALOX12) enzyme inhibition. P18054. purified 12-hLO, xylenol orange hydroperoxide absorbance. Potency, µM (highest dose often 57.1 µM), for the others: at the top dose activity change, negative = inhibition, usual class: inhibitors. 150,000 compounds, 0.12% hits; also: potency is read from the fitted curve at half-maximal effect; nearly all actives have a fitted effect of over 55% in size
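Purified human 12hLO (150 nM final) was preincubated with compounds for 15 min at room temperature in 25 mM Hepes pH 7.0, 0.01% Triton X-100, then reacted with 40 uM arachidonic acid for 30 min. Hydroperoxide was detected with ferrous iron/xylenol orange.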
Starred values were filed as active, the others as inactive; [ ] = another dose, or the depositor's remark. A selection: hits, their analogues and other compounds. The true share with any hit is near 5.3%. Unless noted, calls follow the shape of the dose curve; as a rule, active = well fitted curve in the direction sought with a large enough effect; inconclusive = small, poorly fitted or top-dose-only effect, or another doubt; inactive = no such curve, though single readings can be large; an effect the other way counts as inactive or inconclusive. Unless noted, % is scaled to controls: 0 for no effect and ±100 for the full control effect.

Screening C=CCSc1nnc(CSc2nc3sc4c(c3c(=O)[nH]2)CCCC4)n1-c1ccccc1 returned 15-hLO-2 inh inconclusive, HPGD inh -26%, PNC assembly inh -11, IMPase inh 1, IMPase Li inh 3%[38.3 µM] and 12-hLO inh -21%.
N#C/C(=C\c1ccc(OCc2ccc(C(=O)O)cc2)cc1)C(=O)N1CCOCC1 was read as HPGD inh 14µM*, PNC assembly inh inconclusive, IMPase Li inh -5% and 12-hLO inh 0%.
Screening COc1ccccc1-c1noc(CCC(=O)Nc2ccccc2Cl)n1 returned 15-hLO-2 inh -15%, HPGD inh 25µM*, PNC assembly inh inconclusive, IMPase inh -10, IMPase Li inh 5% and 12-hLO inh 0%.
Screening CC12CC3(C)CC(C)(C1)CC(C(=O)NC(=S)N1CCOCC1)(C2)C3 returned 15-hLO-2 inh inconclusive, HPGD inh -9%, PNC assembly inh inconclusive, IMPase inh 2, IMPase Li inh 2%[38.3 µM] and 12-hLO inh inconclusive.
Screening CCN(CC)c1ccc(/C=N/NC(=S)NCc2ccccc2)cc1 returned 15-hLO-2 inh inconclusive, HPGD inh inconclusive, PNC assembly inh 44, IMPase inh 7, IMPase Li inh 16%[38.3 µM] and 12-hLO inh 25µM*.
For Cn1cnc2cc(NC(=O)c3ccco3)ccc21 the results were 15-hLO-2 inh -1%, HPGD inh -9%, PNC assembly inh inconclusive, IMPase inh 7, IMPase Li inh -2%[38.3 µM] and 12-hLO inh 2%.
Screening CCOc1ncccc1C(=O)NCc1ccc(C)cc1 returned HPGD inh 16µM*, PNC assembly inh inconclusive, IMPase inh 8, IMPase Li inh 6% and 12-hLO inh 2%.
`O=C(c1ccc(F)cc1)C1CCN(CCn2c(=S)[nH]c3ccccc3c2=O)CC1` gave 15-hLO-2 inh 41%, HPGD inh 14µM*, IMPase inh 1, IMPase Li inh 20% and 12-hLO inh 1%.
`CC(NCc1ccc2c(c1)OCO2)C(=O)N1CCc2ccccc21` (configuration not stated) gave HPGD inh -10%, PNC assembly inh 1, IMPase inh -2, IMPase Li inh -3% and 12-hLO inh -1%.
O=C(NC1CCCCCCC1)c1cc(F)c(F)cc1Cl was read as IMPase Li inh 4%.
Cc1cc(C)c(NC(=O)CSc2nccn2C)c(C)c1 was read as HPGD inh 6.3µM*, PNC assembly inh -17, IMPase Li inh 2% and 12-hLO inh -4%.
Screening COC(=O)c1cc(C#N)c(NCc2ccc(Cl)cc2Cl)nc1C returned 15-hLO-2 inh -12%, HPGD inh inconclusive, PNC assembly inh 32, IMPase inh -6, IMPase Li inh 8.9µM* and 12-hLO inh -3%.
For O=C(/C=C/c1ccccc1)NCCC1=CCCCC1 the results were HPGD inh 28µM*, PNC assembly inh 58, IMPase inh 1, IMPase Li inh -2% and 12-hLO inh -3%.
Screening Cc1cc2cc(C(c3nnnn3C(C)(C)C)N(Cc3ccco3)CC3CCCO3)c(=O)[nH]c2cc1C (configuration not stated) returned 15-hLO-2 inh 4%, HPGD inh -20%, PNC assembly inh -8, IMPase inh 7, IMPase Li inh -1%[38.3 µM] and 12-hLO inh -8%.
`COc1ccccc1NC(=S)N1CCN(c2nc(-c3ccccc3)cs2)CC1` gave IMPase Li inh 12%.
`CCOC(=O)c1[nH]c(C)c(C(=O)N2CCN(C(=O)c3ccco3)CC2)c1C` gave HPGD inh -7%, PNC assembly inh -100*, IMPase inh -7, IMPase Li inh 8% and 12-hLO inh 2%.
Screening COc1ccc([C@@H]2[C@H]3C(=O)N(c4cccc(C(F)(F)F)c4)C(=O)[C@H]3ON2C)cc1 returned 15-hLO-2 inh -18%, HPGD inh -18%, PNC assembly inh -14, IMPase inh -3, IMPase Li inh 4%[38.3 µM] and 12-hLO inh -3%.
CCOc1cc(NC(=S)Nc2cccc(OC)c2)c(OCC)cc1NC(=O)c1ccc(C)cc1 was read as 15-hLO-2 inh inconclusive, HPGD inh -18%, PNC assembly inh 14, IMPase inh -9, IMPase Li inh 3%[38.3 µM] and 12-hLO inh -17%.
`O=C(CSc1ccccn1)N/N=C/c1ccccc1[N+](=O)[O-]` gave HPGD inh -8%, PNC assembly inh -9, IMPase inh 2, IMPase Li inh 4% and 12-hLO inh 2%.
CCn1c2ccccc2c2nnc(SCC(=O)N3CC(C)OC(C)C3)nc21 (configuration not stated) was read as 15-hLO-2 inh 1%, HPGD inh 14µM*, PNC assembly inh 28, IMPase inh -5, IMPase Li inh 52%[38.3 µM] and 12-hLO inh -4%.
For O=C(O)[C@@H](O)[C@@H](O)[C@@H](O)[C@@H](O)c1nc2ccccc2s1 the results were 15-hLO-2 inh -30%[11.4 µM], HPGD inh 3.5µM*, IMPase Li inh 0% and 12-hLO inh -12%[11.4 µM].
Screening Clc1cccc(-c2ccc(/C=N/n3cnnc3)o2)c1Cl returned HPGD inh inconclusive, PNC assembly inh -100*, IMPase inh -5, IMPase Li inh -14% and 12-hLO inh 4%.
`COc1cccc(/C=C2\N=C(SC)SC2=O)c1OC` gave 15-hLO-2 inh -5%, HPGD inh 25µM*, PNC assembly inh -91*, IMPase inh 1, IMPase Li inh 5%[38.3 µM] and 12-hLO inh -13%.
CN(C)c1ccc(C(=O)/C=C/c2ccco2)cc1 was read as HPGD inh 32µM*, PNC assembly inh -10, IMPase Li inh 1% and 12-hLO inh -4%.
For CC(=O)c1sc2nc(-c3ccc(C)cc3)c3c(c2c1N)CCCC3 the results were HPGD inh inconclusive, PNC assembly inh 37, IMPase Li inh -13% and 12-hLO inh 0%.
Screening Clc1cccc2sc(N3CCCCC3)nc12 returned 15-hLO-2 inh 1%, HPGD inh inconclusive, PNC assembly inh -82*, IMPase inh 2, IMPase Li inh 24%[38.3 µM] and 12-hLO inh -12%.
`CN(C)c1ccc(-c2cncnc2-n2ccnc2)cc1` gave 15-hLO-2 inh 0% and IMPase Li inh 23%.
`Cc1c(Cl)cccc1NC(=O)c1cc(-c2ccccc2O)n[nH]1` gave 15-hLO-2 inh -1%, HPGD inh 13µM*, PNC assembly inh -25, IMPase inh 7, IMPase Li inh 40%[38.3 µM] and 12-hLO inh 1%.
For O=C(CN1CCN(c2ccccc2)CC1)Nc1nnc(-c2ccccc2)s1 the results were 15-hLO-2 inh -11%, HPGD inh -8%, PNC assembly inh -4, IMPase inh 2, IMPase Li inh -7%[38.3 µM] and 12-hLO inh 6%.
Screening O=C(COc1ccccc1)NN1C(=O)CSC1=S returned IMPase Li inh -5%.
For COc1ccc(N=C2C(=Nc3ccc(OC)cc3)N(c3ccc(OC)cc3)C(=S)N2c2ccccc2)cc1 the results were 15-hLO-2 inh 4%, HPGD inh -14%, PNC assembly inh 35, IMPase inh -1, IMPase Li inh 15%[38.3 µM] and 12-hLO inh -3%.
For CC(=O)c1c(N2CCOCC2)nc(=S)n(-c2ccccc2)c1C the results were 15-hLO-2 inh 1%, HPGD inh -4%, PNC assembly inh inconclusive, IMPase inh 6, IMPase Li inh 34%[38.3 µM] and 12-hLO inh 9%.
